Only some compounds are listed: those with a hit (about 2.4% of all), similar ones and a draw of the others.
PABP1 MLLE inh – blocks PAM2 peptide binding to the PABP1 MLLE domain | P11940 | GST-MLLE / FITC-PAM2 fluorescence polarization | inhibition, % at 20 µM | 360,000 compounds, 0.36% hits; in the data active = inhibition above about 35%, passing the limit was not always enough;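 note: plate controls were DMSO wells with GST-MLLE for no effect and wells lacking GST-MLLE protein for full effect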
PABP polyA inh – blocks human PABP binding to poly(A) RNA; calls only at 35 µM; 290,000 compounds, 1% hits; fluorescence polarization; P11940;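 note: calls also rest on retests at 20 µM and on dose response follow-up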
Efa HMGR inh – E. faecalis class II HMG-CoA reductase inhibition; purified E. faecalis HMGR, NADPH absorbance 340 nm kinetic; inhibition, % at 10 µM; 190,000 compounds, 0.41% hits;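 active = inhibition above a set limit, the median over all tested compounds plus 3 SD, cut at about 9.5% in these data; inconclusive = no clear call, values can overlap the other calls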;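 note: enzyme runs in reverse so mevalonate oxidation gives rising NADPH absorbance; 0% = complete reaction with DMSO and 100% = background rate lacking mevalonate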
eIF4H inh – inhibitors of RNA binding by human eIF4H. Q15056. eIF4H fluorescence polarization binding assay. inhibition, % at 35 µM. 290,000 compounds, 0.94% hits. AID 2012;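 note: calls also rest on retests at 20 µM and on dose response follow-up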
PHOSPHO1 inh – PHOSPHO1 (human) inhibition; inhibition, % at 13.3 µM; 290,000 compounds, 1.1% hits; recombinant PHOSPHO1, absorbance phosphatase assay; in the data active = inhibition above about 60%
Target sequence (Q8TCT1 whole entry, looked up): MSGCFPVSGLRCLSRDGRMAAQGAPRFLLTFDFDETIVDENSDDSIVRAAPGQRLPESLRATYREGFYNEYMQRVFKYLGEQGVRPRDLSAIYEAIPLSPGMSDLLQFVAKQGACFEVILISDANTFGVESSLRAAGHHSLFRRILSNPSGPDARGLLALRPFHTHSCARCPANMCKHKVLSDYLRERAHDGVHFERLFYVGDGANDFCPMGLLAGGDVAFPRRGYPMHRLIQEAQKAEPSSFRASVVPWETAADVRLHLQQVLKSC
An asterisk follows results filed as active; i = inactive; ? = inconclusive; nt = no result given; + = active, no number. Unless noted, the rule behind the calls is not given here.

SMILES	PABP1 MLLE inh	PABP polyA inh	Efa HMGR inh	eIF4H inh	PHOSPHO1 inh
C=CCCC(=O)Nc1nc(C)c(-c2csc(Nc3cccc(OC)c3)n2)s1	-21.5	i	-3.8	3.4	103.5*
COc1ccc(C2Nc3ccccc3C(=O)N2NS(=O)(=O)c2ccc(C)cc2)cc1 (stereo not given)	-7.1	i	12.8*	3.6	-14.8
CCOC(=O)CN(C(=O)CSc1nnc(CNc2ccc(F)cc2)n1C)c1ccccc1	-11.6	i	-2.4	-2.5	15.5
CCOc1cccc(-c2c(C(=O)N/N=C/c3ccc(C)o3)nnn2-c2nonc2N)c1	9.7	i	nt	-12.2	-30.9
CCCCCC(=O)Nc1nc(C)c(-c2csc(Nc3cc(Cl)ccc3OC)n2)s1	2.4	i	-5.0	-4.8	88.9*
CCc1ccc(OCC(=O)Nc2ccc3oc(=O)ccc3c2)cc1	5.3	i	nt	3.4	37.0
Nc1nc2n(n1)C(=O)CC(c1ccccc1)N2 (stereo not given)	7.6	i	-3.7	6.4	-7.7
O=c1c2c([nH]c3ccccc13)CCCC2	-2.9	i	-10.3	1.7	-4.6
CCn1c(SCc2ccc(C#N)cc2)nnc1-c1cccc(Cl)c1	-58.0	i	0.2	-3.5	35.7
COc1ccc(OCC(=O)N2CCN(C(=O)c3ccc(F)cc3)CC2)cc1	6.0	i	nt	-4.7	27.6
Clc1ccc2oc(-c3ccccn3)nc2c1	-24.3	+	-8.0	16.1*	-2.7
O/N=C\c1cnc(N2CCN(c3ccccc3)CC2)s1	-4.5	i	nt	-13.6	nt
COc1cc(/C=C(/C(=O)c2cccs2)c2nc3ccccc3[nH]2)cc(OC)c1O	-3.2	i	3.3	0.1	5.0
CCN(C(=O)COC(=O)/C=C/c1nc2ccccc2s1)c1c(N)n(Cc2ccccc2)c(=O)[nH]c1=O	-17.9	nt	nt	nt	nt
Cc1c(C(=O)OCC(C)C)[nH]c2c1C(=O)CC(c1ccco1)C2 (stereo not given)	-12.4	i	-0.5	21.8	2.1
COc1ccccc1C(=O)NCCn1ccc2ccccc21	42.6*	i	-2.8	-10.5	-27.2
CCCCN(CC(=O)NCCOC)C(=O)Cn1nnc2ccccc21	7.2	i	-4.4	-8.6	-19.6
O=C1NC(c2ccccc2)(C(F)(F)F)SC2=CCCCCN12 (stereo not given)	42.3*	i	0.4	-2.3	-7.1
CCCCCn1c(=O)[nH]c2cc(C(=O)O)ccc2c1=O	1.8	i	0.4	5.8	20.9
Cc1nn2c(C(F)(F)F)cc(-c3ccc(Cl)cc3)nc2c1C(=O)N1CCOCC1	3.0	i	17.2*	6.6	-5.4
O=C(N/N=C/c1ccc([N+](=O)[O-])o1)c1cc(-c2ccc(-c3ccccc3)cc2)nc2ccccc12	-10.4	i	-8.0	58.1	42.8
Cc1cccc(C(=O)NCCC(=O)Nc2nc(C)c(Cc3ccc4c(c3)OCO4)s2)c1	-9.0	+	-5.3	+	-4.0
CN(Cc1cccc(Cl)c1Cl)C(=O)c1cc(S(=O)(=O)N2CCOCC2)ccc1F	5.7	nt	nt	nt	nt
Cc1cccc2c(N=O)c(O)[nH]c12	-9.6	i	nt	15.8	44.6
CCCCCOc1ccc(/C=c2\sc3nc(=O)c(-c4ccccc4)nn3c2=O)cc1OC	11.1	i	-9.2	16.0	-0.8
SMILES	PABP1 MLLE inh	PABP polyA inh	Efa HMGR inh	eIF4H inh	PHOSPHO1 inh
O=C(c1ccc(F)cc1)C1CCN(C(=S)NCC2CCCO2)CC1 (stereo not given)	-123.8	i	11.6*	-3.3	31.2
COc1cccc(N2CC(C(=O)Nc3c(C(N)=O)oc4ccccc34)CC2=O)c1 (stereo not given)	12.5	nt	nt	nt	nt
O=C(c1ccc(N2CCOCC2)cc1[N+](=O)[O-])N1CCOCC1	-1.0	i	-4.1	-7.1	-15.4
O=C(O)c1oc2ccc(Br)cc2c1-n1cccc1	3.5	+	nt	81.1*	2.9
CC(=O)N1CCC2(CC1)C/C(=N\NC(=S)Nc1ccccc1F)c1cc(O)ccc1O2	25.2	i	-5.0	9.9	-62.3
CCN(CC)C(=S)Sc1c(-c2ccccc2)c2cc(Cl)ccc2[nH]c1=O	22.9	i	-0.2	-4.3	88.2*
COc1cccc(-c2nc(CSCC(=O)NCC3CCCO3)c(C)o2)c1 (stereo not given)	45.6*	i	-3.2	-5.3	12.9
O=C(CSc1ncn[nH]1)c1ccccc1	34.2	i	-6.6	-13.4	94.8*
S=c1nc[nH]c2c1ncn2C1CCCO1 (stereo not given)	40.0*	i	nt	2.2	7.2
O=C(Cc1ccccc1)N1CCN=C1SCc1ccc([N+](=O)[O-])cc1	35.2	i	-1.9	-8.6	-36.4
CCCCNC(=O)CSc1nc(O)c(Cc2ccc(OC)cc2)c(=O)[nH]1	0.0	i	nt	-8.6	28.5
O=C(CN1CCOCC1)N/N=C/c1ccc(-c2ccc(C(=O)O)cc2)o1	-132.0	+	nt	25.2	-112.2
CCCCn1c(-c2csc3ccccc23)n[nH]c1=S	-36.0	i	-6.5	-10.0	95.0*
